An excerpt weighted towards active compounds, which were near 2.8% of everything screened.
IP6K1 inhibitor: inhibitors of human IP6K1; Q92551; IP6K1 kinase, ADP-Glo luminescence, 2 h; hits give low values; activity change, % (series mostly up to about 58 µM); 0.81% of 140,000 active; in the data active = activity change below about -25%
Target sequence (Q92551 whole entry, looked up): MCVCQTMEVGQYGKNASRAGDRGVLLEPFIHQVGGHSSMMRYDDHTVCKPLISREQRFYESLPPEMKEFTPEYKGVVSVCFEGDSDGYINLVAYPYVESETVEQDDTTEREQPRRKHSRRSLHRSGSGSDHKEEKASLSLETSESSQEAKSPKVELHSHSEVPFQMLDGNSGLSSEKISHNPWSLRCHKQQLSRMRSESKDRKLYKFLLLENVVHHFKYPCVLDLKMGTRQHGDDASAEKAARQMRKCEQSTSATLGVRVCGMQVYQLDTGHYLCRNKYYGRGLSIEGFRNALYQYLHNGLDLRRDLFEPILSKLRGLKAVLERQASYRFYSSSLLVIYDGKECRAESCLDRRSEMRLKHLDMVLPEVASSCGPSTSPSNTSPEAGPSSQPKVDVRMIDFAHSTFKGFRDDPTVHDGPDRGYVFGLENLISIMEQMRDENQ
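ADP-Glo luminescence measures ADP made by human IP6K1 during a 2 h RT reaction with ATP/IP6 (mix at 1.3 mM/130 uM); top library doses 57.5 and 19.1 uM final.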
KDM5B inhibitor: KDM5B demethylase inhibition; KDM5B demethylase, FDH-coupled NADH fluorescence (FDH is formaldehyde dehydrogenase); Potency, µM (highest dose often 57.7 µM), most hits filed as inhibitors; 2.6% of 220,000 active; AID 1347165; active = well fitted inhibition curve with a large enough effect; inconclusive = small, poorly fitted or top-dose-only effect; inactive = no such curve, though single readings can be large or run the other way; note: nearly all actives have a fitted effect of over 70% in size
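Here, H3K4me3 peptide (12.5 µM in substrate mix) is demethylated by KDM5BΔAP, 200 nM final, after 10 min compound exposure. Formaldehyde product is coupled through FDH (0.25 U/mL in mix) to NADH fluorescence; 30-min ΔRFU feeds dose-response curves.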
Each line names hits and unclear results; the compound was inactive in the other large screens.

O=C(Nc1cc(C2CC2)nn1-c1ccccc1)c1ccccc1F	none (no result: KDM5B inhibitor)
CCOC(=O)CN1CCN(C(=O)CCc2cc3ccc(C)cc3[nH]c2=O)CC1	KDM5B inhibitor 25µM
COc1cccc(CCC(=O)N2CC3CC(C2)[C@H]2CCCC(=O)N2C3)c1 (some centres not stated)	none
CC(C)c1nc2c(c(-c3ccc(O)cc3)n1)CN(Cc1ccc(OC(F)(F)F)cc1)CC2	KDM5B inhibitor 18µM
OC1CC(c2cc(NCCSC3CCCCC3)ncn2)C1 (configuration not stated)	none
CCc1oc2ccccc2c1/C=N/O	none (no result: IP6K1 inhibitor)
CC(C)CNC(=O)c1cc(C2CC2)nc2c1c(C1CCCN1)nn2C (configuration not stated)	KDM5B inhibitor 79.4µM
Cc1ccc(C(=O)C(=O)O)cc1	none (no result: IP6K1 inhibitor)
O=C(NCCc1noc(-c2cccnc2)n1)NC1CCCCC1	none
Nc1nc2c(c(N3CC[C@@H](N)C3)n1)CCCc1ccccc1-2	none (no result: KDM5B inhibitor)
COc1ccc([C@@H](NC(=O)c2ccc3nccn3c2)C2CC(O)C2)cn1 (some centres not stated)	KDM5B inhibitor 20µM
CCNC(=O)c1cccnc1OC1CCN(Cc2ccccn2)C1 (configuration not stated)	KDM5B inhibitor 20µM
COc1ccccc1N1CCN(c2nc3c(S(=O)(=O)c4ccc(C)c(C)c4)nnn3c3ccc(Cl)cc23)CC1	IP6K1 inhibitor -28, KDM5B inhibitor inconclusive
Cc1cc(=O)oc2cc(OCC(=O)NC3CCCc4c3[nH]c3ccccc43)ccc12 (configuration not stated)	KDM5B inhibitor 15.8µM
CN(C)C[C@@H]1CN(c2ncccn2)C[C@H]1NC(=O)C1(C)CCOCC1	KDM5B inhibitor inconclusive
Nc1nccnc1C(=O)Nc1ccncc1	none (no result: IP6K1 inhibitor)
CCOC(=O)[C@@H]1[C@@H](OC)C(=O)N(C(C)C)C12CCN(C(=O)c1cc3ccccc3s1)CC2	none (no result: KDM5B inhibitor)
Cc1ccccc1CNC(=O)c1cc2cn(C(C)C)cc2s1	KDM5B inhibitor 17.8µM
COc1cc(F)ccc1-c1ccnc2nc(Cc3ccc(F)cc3)nn12	KDM5B inhibitor 28µM
Cc1cnc(NC(=O)c2ccc3c(c2)OCCN(c2ccccc2)C3)s1	KDM5B inhibitor 28.2µM
CNC(=O)c1cc(-c2ccccc2F)nc2c1cnn2C	none (no result: KDM5B inhibitor)
O=C(NC1CCN(c2cc(-c3cccs3)[nH]n2)C1)c1ccncc1 (configuration not stated)	KDM5B inhibitor inconclusive
CN(C)C(=O)c1ccc(-c2ccc(N3CCCCCC3)nc2)cc1	KDM5B inhibitor 28µM
CC(C)CN(C)C(=O)c1cc(-c2cnn(C(C)C)c2)nc2ccc(F)cc12	KDM5B inhibitor inconclusive
O=C(c1ccccc1)c1ccc(O)cc1	none (no result: IP6K1 inhibitor)
O=C(NCc1cccs1)c1nc(-c2ccsc2)c2ccccn12	KDM5B inhibitor 40µM
COc1ccc(CN2CCOc3nc(-c4ccc(O)c(F)c4)ncc3C2=O)cc1	KDM5B inhibitor 32µM
Cc1noc(C)c1CC(=O)N[C@@H]1CN(c2ccccn2)C[C@H]1CN(C)C	KDM5B inhibitor 32µM
CCOC(=O)C(C)N1C(=O)S/C(=C/c2ccc(Cl)s2)C1=O (configuration not stated)	none (no result: IP6K1 inhibitor)
O=c1c2nc(OCc3ccccc3)ccc2ncn1Cc1ccccc1	KDM5B inhibitor inconclusive
O=[S+]([O-])(c1ccccc1)N1CCN(c2nccc(Nc3ccccc3Cl)n2)CC1	none (no result: KDM5B inhibitor)
CCOc1ccc(C(=O)NC2CCN(c3cc(-c4cccs4)[nH]n3)CC2)cc1OCC	none
Cc1c(-c2ccccc2F)[nH]c2ccc(CNC(=O)CCc3cc(=O)[nH]o3)cc12	KDM5B inhibitor inconclusive
CCn1nccc1C(=O)N1CC(Oc2ccc(-c3noc(-c4cccnc4)n3)cc2)C1	none (no result: KDM5B inhibitor)
CCOC(=O)[C@@H]1CN(C(=O)OCC)[C@H]2c3ccccc3O[C@@H]12	none (no result: KDM5B inhibitor)
Cc1nnc(SCc2coc(-c3cccc(F)c3)n2)n1C	none (no result: IP6K1 inhibitor)
Cc1ccc(-c2cn3cc(C(=O)NC4CCCCC4)nc3s2)cc1	none (no result: KDM5B inhibitor)
C=CCNC(=O)c1ccc2cncn2c1	KDM5B inhibitor 32µM
Cc1ccc(C(=O)c2sc(Nc3cccc(Cl)c3)nc2N)cc1	none (no result: IP6K1 inhibitor)
CCc1nc2c(c(-c3ccc(Cl)cc3)n1)CN(Cc1ccc(OC)cc1)CC2	KDM5B inhibitor 18µM
COc1cc(-c2ccnc3nc(Cc4ccc(F)cc4)nn23)cc(OC)c1OC	KDM5B inhibitor inconclusive
Cc1ccccc1S(=O)(=O)N1CCCC(CCC(=O)NC2CCCCCC2)C1 (configuration not stated)	KDM5B inhibitor inconclusive
Cn1ncc2c(C(=O)N3CCN(Cc4ccccc4)CC3)cc(-c3ccc(Cl)nc3)nc21	none (no result: KDM5B inhibitor)
O=C(NCCc1ccc(Cl)cc1)c1nc(-c2ccc(Cl)cc2)c2ccccn12	KDM5B inhibitor 25.1µM
Cc1ccccc1C(=O)NC1CCN(c2cc(-c3cccs3)[nH]n2)C1 (configuration not stated)	KDM5B inhibitor 13µM
C[S+](=O)([O-])c1cccc(-c2nnc3ccc(C(=O)NCCc4ccc(Cl)cc4)cn23)c1	none (no result: KDM5B inhibitor)
Cc1c(-c2ccccc2F)[nH]c2ccc(CNC(=O)CC3CCC(=O)N3)cc12 (configuration not stated)	KDM5B inhibitor 32µM
O=C1CCN(C[C@@H](O)COCc2ccccc2)c2ccsc2CN1Cc1ccccc1	none (no result: KDM5B inhibitor)
Cc1ccc(-c2csc3ncnc(SCC(=O)O)c23)cc1	none (no result: IP6K1 inhibitor)
O=C(Cc1ccccc1)NC1CCN(c2ccnc3ccnn23)C1 (configuration not stated)	none (no result: KDM5B inhibitor)
Cc1nc2sccn2c1-c1csc(Nc2cccc(Cl)c2C)n1	none (no result: IP6K1 inhibitor)
O=C(Cc1ccc(F)cc1)NCc1nnc2c(-c3nc(C4CC4)no3)cccn12	KDM5B inhibitor 32µM
C(=N\Nc1nccc(-c2cccnc2)n1)/c1ccccc1	none (no result: IP6K1 inhibitor)
O=C(c1ccc[nH]c1=O)N1CCC(n2cc(-c3nc(-c4ccccc4)no3)nn2)CC1	none
O=C1COCCN1c1cc(-c2cccc(F)c2)cn2cncc12	KDM5B inhibitor 35µM
Cc1oc2ccn(Cc3ccc(F)cc3)c(=O)c2c1C(=O)O	none
Cc1cccc(N2CCN(C(=O)c3nn(Cc4ccccc4)c(=O)c4ccccc34)CC2)c1C	none (no result: IP6K1 inhibitor)
Cc1ccc(C)c(-c2cc3c(=O)n(CCNC(=O)c4ccccc4F)ccn3n2)c1	none
Cn1cc([C@@H](NC(=O)c2nc3ccccc3[nH]c2=O)C2CC(O)C2)cn1 (some centres not stated)	KDM5B inhibitor 31.6µM
C=CCNC(=O)[C@@H]1Cc2cn(Cc3c(C)noc3C)c3cccc(c23)[C@H](CC(C)C)N1	KDM5B inhibitor 28.2µM
Cc1ccc(-c2ccc3nnc(CNC(=O)c4cccc(C(F)(F)F)c4)n3n2)cc1	KDM5B inhibitor 31.6µM
CC(C)NC(=O)N1CCN(c2nccc(Nc3ccccc3Cl)n2)CC1	none (no result: KDM5B inhibitor)
CN(C)C[C@@H]1CN(c2ccccn2)C[C@H]1NC(=O)CC1=CCCCC1	KDM5B inhibitor 32µM
Cc1ncccc1-c1nc2cc(C(=O)NC3CC3)ccc2o1	none (no result: KDM5B inhibitor)
COc1cc(CNC(=O)c2c(C)noc2-c2cc(OC)c(OC)c(OC)c2)cc(OC)c1	KDM5B inhibitor 28.2µM
COCC1N(Cc2ccc(Oc3ccccc3)cc2)C2CCC1(O)CC2 (configuration not stated)	none (no result: KDM5B inhibitor)
O=C(NCCc1ccc(Cl)cc1)c1nc2sccn2c1-c1ccccc1	none (no result: KDM5B inhibitor)

Screening results: PubChem BioAssay, National Center for Advancing Translational Sciences (NCATS)
